Data on 87 compounds can be found in article PMC4336329 (PLoS ONE, 2015).

The whole screen tested about 310,000 compounds, of which about 14,000 (4.5%) showed an effect of 50% or more. Effects have a minus sign here. What follows is part of a selection rich in strong results, with near analogues and random picks from the rest.
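Also: peak tail current of the secondary pulse compared with the same well before compound.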

The target of this experiment is human ether-à-go-go-related gene (hERG) potassium channel (human, UniProt Q12809). Put plainly: primary screen, population patch clamp on CHO cells stably expressing hERG; higher = less effect of the substance.
human ether-à-go-go-related gene (hERG) potassium channel, sequence (Q12809 whole entry, looked up): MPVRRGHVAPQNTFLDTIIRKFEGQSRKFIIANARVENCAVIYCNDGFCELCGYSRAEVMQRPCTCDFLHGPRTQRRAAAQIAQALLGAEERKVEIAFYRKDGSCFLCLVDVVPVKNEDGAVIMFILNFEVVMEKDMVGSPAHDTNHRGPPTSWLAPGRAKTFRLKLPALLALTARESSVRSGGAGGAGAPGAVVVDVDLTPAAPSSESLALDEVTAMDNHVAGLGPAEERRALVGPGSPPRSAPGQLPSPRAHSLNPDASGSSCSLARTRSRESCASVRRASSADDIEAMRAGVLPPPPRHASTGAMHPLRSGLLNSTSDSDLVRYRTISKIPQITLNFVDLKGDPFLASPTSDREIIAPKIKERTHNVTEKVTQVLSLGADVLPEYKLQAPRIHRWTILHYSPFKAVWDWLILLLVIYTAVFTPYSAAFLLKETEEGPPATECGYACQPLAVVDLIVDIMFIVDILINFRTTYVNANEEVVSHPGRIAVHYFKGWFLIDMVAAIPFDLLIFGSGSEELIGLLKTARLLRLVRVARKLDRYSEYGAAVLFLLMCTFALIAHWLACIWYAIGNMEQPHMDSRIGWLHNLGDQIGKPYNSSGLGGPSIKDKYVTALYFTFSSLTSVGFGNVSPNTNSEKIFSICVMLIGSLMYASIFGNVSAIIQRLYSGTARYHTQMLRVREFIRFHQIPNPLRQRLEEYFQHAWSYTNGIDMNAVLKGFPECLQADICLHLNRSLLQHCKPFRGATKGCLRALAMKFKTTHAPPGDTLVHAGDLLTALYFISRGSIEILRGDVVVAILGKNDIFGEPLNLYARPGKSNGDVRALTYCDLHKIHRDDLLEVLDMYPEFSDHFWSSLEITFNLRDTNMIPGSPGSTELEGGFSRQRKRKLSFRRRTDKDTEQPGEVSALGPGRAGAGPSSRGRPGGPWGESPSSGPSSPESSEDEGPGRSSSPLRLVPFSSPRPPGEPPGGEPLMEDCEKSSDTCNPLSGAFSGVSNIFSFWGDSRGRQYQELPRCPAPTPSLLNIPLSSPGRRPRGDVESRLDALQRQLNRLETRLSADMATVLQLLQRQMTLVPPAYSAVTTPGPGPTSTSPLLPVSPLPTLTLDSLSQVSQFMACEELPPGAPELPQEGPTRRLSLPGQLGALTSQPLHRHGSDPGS
Consider `CCCCCCCN1CCC(=O)N([C@H](CO)CC(C)C)CC1`, for which the “hERG current change (%, negative = inhibition) at 10uM” value is -63%.
In the case of `CN(C1CCCCC1)S(=O)(=O)c1ccc(S(=O)(=O)N2CCN(C(=O)c3ccccc3F)CC2)cc1` it was -12.2%; in that of `CC(=O)c1cc(CN2CCN(C3CCN(C(C)C)CC3)C(CCO)C2)cs1` (stereo not drawn), -3.56%; in that of `Cc1ccc(C2Nc3ccccc3NC3=C2C(=O)CC(C)(C)C3)c(O)c1` (stereo not drawn), 3.15%.
In the case of `CCn1ncc(Br)c1C(=O)NC(C)c1ccccc1` (stereo not drawn) it was 3.91%; in that of `CCNC(=O)CC1SC(=Nc2ccc(Cl)cc2)N(CC)C1=O` (stereo not drawn), -0.837%; in that of `Cc1ccsc1C(=O)C1CCCN(Cc2ccc(-n3cccn3)cc2)C1` (stereo not drawn), -67.7%.
For the compound `C/C(=N\NC(=O)c1ccccc1O)C1CC1`, the “hERG current change (%, negative = inhibition) at 10uM” value is recorded as -62.2%.
On to `CSCCC(NC(=O)c1ccc([N+](=O)[O-])cc1Cl)C(=O)OCC(=O)N1CCN(C(C)=O)CC1` (stereo not drawn), for which the “hERG current change (%, negative = inhibition) at 10uM” value is 3.12%.
With `O=C(CSc1nnc(-c2ccccc2)n1C1CCCCC1)N1CCCC1`, the “hERG current change (%, negative = inhibition) at 10uM” value is -6.76%.
In the case of `Cc1ccccc1-n1cnc2cc(NCc3cccs3)ccc21` it was -31%; in that of `O=C1N(Cc2cccc(Cl)c2)C[C@@H]2C[C@@H](c3cccn3-c3nccs3)N3CCC[C@@]123`, -68%.
For the compound `O=C(Nc1ccccc1Oc1cccnc1)C1CCCN(Cc2cccc(Cl)c2)C1` (stereo not drawn), the “hERG current change (%, negative = inhibition) at 10uM” value turned out to be -30.2%.
For `COc1ccc(C(=O)N/N=C/c2c(CO)cnc(C)c2O)cc1`, the “hERG current change (%, negative = inhibition) at 10uM” value is on record as -1.9%.
`C/C(=N/N1CCN(Cc2ccccc2)CC1)c1ccc(Br)cc1`: the “hERG current change (%, negative = inhibition) at 10uM” value is recorded as -19.9%.
The value for `CCCNC(=O)Cc1ccsc1` was 9.93%; that for `Brc1cc2c(cc1/C=N/Nc1nc(N3CCOCC3)nc(N3CCOCC3)n1)OCO2` was -5%.
Regarding `O=C(Cn1cc([N+](=O)[O-])cn1)NCc1ccccc1`, the “hERG current change (%, negative = inhibition) at 10uM” value is given as 20.9%.
For the compound `O=[N+]([O-])c1ccc(C(=Nc2cccc3ccccc23)N2CCOCC2)cc1`, the “hERG current change (%, negative = inhibition) at 10uM” value is given as -63.5%.
`O=C(c1ccco1)N1N=C(c2ccco2)CC1c1ccc(Cl)cc1Cl` (stereo not drawn): the “hERG current change (%, negative = inhibition) at 10uM” value is listed as 11.9%.
For the compound `C=CCn1c(SCC(=O)Nc2ccc(OC)cc2)nnc1-c1cnccn1`, the “hERG current change (%, negative = inhibition) at 10uM” value is -23.1%.
With `O=C(COC(=O)c1cccnc1Nc1cccc(C(F)(F)F)c1)NC1CCS(=O)(=O)C1` (stereo not drawn), the “hERG current change (%, negative = inhibition) at 10uM” value came to -16.1%.
`COc1ccccc1C(=O)Nc1ccnn1C1CCN(Cc2ccccc2OCCO)CC1`: the “hERG current change (%, negative = inhibition) at 10uM” value was -78.7%.
In the case of `O=C(NCc1ccc(F)cc1)c1cccc(S(=O)(=O)N2CCOCC2)c1` it was -25.4%.
As for `CCN1CCN(CC(=O)N2N=C(c3cccs3)CC2c2ccc(OC)cc2)C(=O)C1=O` (stereo not drawn), the “hERG current change (%, negative = inhibition) at 10uM” value is given as -8.83%.
In the case of `N=c1c(C(=O)NCc2ccco2)cc2c(=O)n3ccccc3nc2n1C1CCCC1` it was -77%; in that of `O=C1N=C(N2CCc3ccccc3C2)S/C1=C\c1ccc(O)cc1`, -20.8%.
In the case of `COc1ccc(CCNC(=O)c2cc([N+](=O)[O-])ccc2N2CCOCC2)cc1` it was -33%; in that of `CSc1ccc(S(=O)(=O)N2CCC(C(=O)Nc3ccccc3C(F)(F)F)CC2)cc1`, 7.69%.
`C/C=C/C(=O)N1c2ccccc2C(C)=CC1(C)C`: the “hERG current change (%, negative = inhibition) at 10uM” value amounted to 3.41%.
As to `COc1ccc(CCC(=O)NCc2cn3ccccc3n2)cc1`, the “hERG current change (%, negative = inhibition) at 10uM” value is listed as -2.46%.
In the case of `COc1ccc(C(=O)N2CCN(C3CCCCC3)CC2)cc1OC.O=C(O)C(=O)O`, the “hERG current change (%, negative = inhibition) at 10uM” value was -73.6%.
On to `Cc1ccc(Cl)cc1NC(=S)N(CCCN1CCOCC1)Cc1ccccn1`, for which the “hERG current change (%, negative = inhibition) at 10uM” value is -34.3%.
In the case of `CC(C)[C@H](NS(=O)(=O)c1ccccc1)C(=O)OCC(=O)Nc1ccccc1Sc1ccccc1` it was 1.98%; in that of `CC(C)C(NS(=O)(=O)c1cccs1)C(=O)NCc1ccc2c(c1)OCO2` (stereo not drawn), -12%.
Consider `CC(C)(C)CC(C)(C)NC(=O)c1ccc2snnc2c1`, for which the “hERG current change (%, negative = inhibition) at 10uM” value is recorded as -13.6%.
In the case of `C=CCn1c(SCC(=O)Nc2c(C)cccc2C)nnc1-c1cnccn1` it was -2.77%.
In the case of `CCCCCCCn1c2c(c(=N)c3ccccc31)CCC2.I` it was -81.4%.
In the case of `CC12CN3CC(C)(CN(C1)C3c1cccnc1)C2=O` (stereo not drawn), the “hERG current change (%, negative = inhibition) at 10uM” value turned out to be -0.24%.
The value for `O=C(CSc1ccc2nnc(-c3ccc(F)cc3)n2n1)NCc1ccco1` was -21.7%.
As for `COCCn1c(-c2ccc(OC)c(OC)c2)nc2ccccc21`, the “hERG current change (%, negative = inhibition) at 10uM” value was -21.6%.
The value for `NC(N)=NS(=O)(=O)c1ccc(N/C=C/C(=O)c2ccc(Cl)c(Cl)c2)cc1` was 17.3%.
As to `O=C(CCCCCn1c(=S)[nH]c2ccc(N3CCOCC3)cc2c1=O)NCc1ccccc1Cl`, the “hERG current change (%, negative = inhibition) at 10uM” value is 4.65%.
In the case of `CN(C(=O)COC(=O)c1cc(S(=O)(=O)N2CCCCC2)ccc1N1CCOCC1)C1CCS(=O)(=O)C1` (stereo not drawn) it was -6.63%.
In the case of `Cc1nc(C)c(-c2ccc(SCc3ccc(Cl)cc3)nn2)s1` it was -14.7%.
With `COc1ccc(CCN2C(=O)c3cccc4cccc(c34)C2=O)cc1OC`, the “hERG current change (%, negative = inhibition) at 10uM” value is listed as 12.9%.
In the case of `CC(=O)N1N=C(c2cccc(NS(C)(=O)=O)c2)CC1c1ccc2c(c1)OCO2` (stereo not drawn) it was -59.2%.
On to `Cc1cccc(N2CCN(C(=O)c3cc(S(=O)(=O)N(C)C)ccc3N3CCCC3)CC2)c1C`, for which the “hERG current change (%, negative = inhibition) at 10uM” value was -12.3%.
For the compound `CCCC12CN3CC(C)(CN(C1)C3c1cccs1)C2=O` (stereo not drawn), the “hERG current change (%, negative = inhibition) at 10uM” value is listed as -7.68%.
In the case of `Cn1cnc(S(=O)(=O)Nc2ccccc2C(=O)NCC2CC2)c1` it was 13.7%.
With `Cc1cc(N2CCN(c3ccc(F)cc3)CC2)n2ncnc2n1`, the “hERG current change (%, negative = inhibition) at 10uM” value is -57.6%.
In the case of `Cc1csc(=O)n1CCC(=O)OCc1nnc(-c2ccc([N+](=O)[O-])cc2)o1` it was -67.3%; in that of `COc1ccccc1C(=O)N/N=C(\C)c1ccc(NC(=O)C2CC2)cc1`, -3.62%; in that of `Cc1ccccc1NS(=O)(=O)c1ccc2c3c(cccc13)C(=O)N2C`, -4.02%.
On to `Brc1cccc(-c2nnc3sc(CN4CCCCC4)cn23)c1`, for which the “hERG current change (%, negative = inhibition) at 10uM” value is -11%.
In the case of `CCN(CC)S(=O)(=O)N1CCC(C(=O)NC2CCCc3ccccc32)CC1` (stereo not drawn) it was -8%; in that of `O=C(CN1CCN(c2ccccc2)CC1)NCc1ccc(F)cc1`, -11%; in that of `O=C(OCCC1Oc2cccnc2NC1=O)c1ccc(F)cc1` (stereo not drawn), 12.6%.
In the case of `COc1cccc2cc(C(=O)NCCN3CCOCC3)c(=O)oc12` it was 12.9%; in that of `CCCN1CCN(CCCNC(=O)c2cc3c(s2)-c2c(C)cccc2OC3)CC1`, -85.2%; in that of `CN(C)CCNC(=O)c1cc2c(s1)-c1ccc(Cl)cc1SC2`, -81.1%.
With `CC(=O)c1ccc(N2CCN(C(=O)c3cc(-c4cccnc4)nc4ccc(Br)cc34)CC2)cc1`, the “hERG current change (%, negative = inhibition) at 10uM” value is 2.5%.
As to `CCN(CC(=O)NCc1ccc(Cl)cc1)C(=O)COc1ccc(Cl)cc1Br`, the “hERG current change (%, negative = inhibition) at 10uM” value is -67.7%.
`O=C(O)CCC(=O)N1CCN(c2cccc(Cl)c2)CC1`: the “hERG current change (%, negative = inhibition) at 10uM” value is given as 12%.
In the case of `COc1ccccc1OC(C)C(=O)N1CC(=O)Nc2ccccc21` (stereo not drawn) it was 15.8%.
In the case of `O=C(NC1CC2CCCC(C1)N2S(=O)(=O)c1ccccc1)c1ccccc1` (stereo not drawn) it was -44%.
In the case of `O=C(c1ccccc1)N(Cc1cccnc1)C1(C(=O)Nc2ccccc2)CCCCC1`, the “hERG current change (%, negative = inhibition) at 10uM” value is listed as 5.29%.
In the case of `Nc1ncn[nH]1` it was 13.5%; in that of `CCc1cc(C(=O)N2CCCC(C(=O)c3cccc(OC(C)C)c3)C2)n(C)n1` (stereo not drawn), -6.49%.
In the case of `CN1CCN(C(CNC(=O)c2ccc(Br)o2)c2ccc(F)cc2)CC1` (stereo not drawn) it was -17.5%.
The value for `O=C(Cn1cnc2c(nc3n2CCCCC3)c1=O)Nc1cccc(C(F)(F)F)c1` was -52.3%; that for `CC(C)CNC(=O)COc1ncnc2sccc12` was -37.4%.
As to `CCCCN1C2CCCC1CC(NC(=O)c1cccc(OC)c1)C2` (stereo not drawn), the “hERG current change (%, negative = inhibition) at 10uM” value is -19.3%.
Regarding `Cc1ccc(S(=O)(=O)Cc2ccc(C(=O)N3CCCC3)o2)cc1`, the “hERG current change (%, negative = inhibition) at 10uM” value was -6.89%.
Consider `CCC1=Nc2ccc(Br)cc2C(c2ccccc2)N1CC(=O)OC` (stereo not drawn), for which the “hERG current change (%, negative = inhibition) at 10uM” value is -59.1%.
As for `Br.C=CCN1C(c2ccc(Br)cc2)=CS/C1=C(/C#N)c1nnc(N2CCOCC2)n1-c1ccccc1`, the “hERG current change (%, negative = inhibition) at 10uM” value is on record as -13.4%.
Take `C/C(=C1/SC(N2CCCC2)=NC1=O)c1ccc(Br)cc1`: the “hERG current change (%, negative = inhibition) at 10uM” value is on record as -76.7%.
Regarding `CC12CCC(C(=O)NCCN3CCCCC3)(CC1=O)C2(C)C` (stereo not drawn), the “hERG current change (%, negative = inhibition) at 10uM” value is -2.12%.
Take `COc1ccc([N+](=O)[O-])cc1NC(=O)C1CCCN1S(=O)(=O)c1cccs1` (stereo not drawn): the “hERG current change (%, negative = inhibition) at 10uM” value is on record as -18.1%.
In the case of `COc1ccc(CCN(C)C2CCCN(S(C)(=O)=O)C2)cc1OC` (stereo not drawn) it was -4.36%; in that of `Nc1nc(CN2CCCCCC2)nc(Nc2ccccc2)n1`, -61.4%; in that of `Cc1cc(C)cc(NC(=O)C(OC(=O)c2ccc(O)cc2)c2ccccc2)c1` (stereo not drawn), -15.2%.
As to `Cc1ccc(C(C)(C)C)c(OCCCn2ccnc2)c1.O=C(O)C(=O)O`, the “hERG current change (%, negative = inhibition) at 10uM” value is on record as -16.6%.
Turning to `CC(C)(C)NC(=O)CN(Cc1cccs1)C(=O)C1COc2ccccc2O1` (stereo not drawn), the “hERG current change (%, negative = inhibition) at 10uM” value is listed as -14.7%.
The value for `COc1ccc2c(c1)CC/C(=C\C=C\c1ccccc1OC)C2=O` was 8.8%; that for `O=C(NCc1ccc(Cl)cc1Cl)Nc1ccccc1` was 2.75%.
The value for `O=C(C1=C[C@@H](c2coc3ccccc3c2=O)C[C@@H](OCc2ccc(CO)cc2)O1)N1CCN(Cc2ccccc2)CC1` was -48%.
